About 2,400 (1.1%) of roughly 220,000 compounds were called active. Another 7% or so got no clear call; they are omitted. The sample holds actives, similar compounds and a random draw of the others, so the mix is not that of the screen. Values without a mark were called inactive. The call rests on the fitted dose curve; in most records, active means well fitted inhibition curve with a large enough effect; inconclusive means small, poorly fitted or top-dose-only effect, or effect the other way; inactive means no such curve, though single readings can be large or run the other way.
experiment: qHTS Multiplex Assay to Identify Dual Action Probes in a Cell Model of Huntington: Aggregate Formation (GFP); details: PC12 HttQ103-GFP aggregates, Acumen cytometry, 40 h; series mostly up to 9.22 µM; activity change, negative = inhibition: at the top concentration; further: nearly all actives have a fitted effect of over 60% in size
Source text: NIH Chemical Genomics Center [NCGC]
NIH Molecular Libraries Probe Production centers Network [MLPCN]
Assay Submitter (PI): Wei Zheng
Huntington's disease is a neurodegenerative disorder caused by a trinucleotide repeat expansion in Exon 1 of the Huntingtin gene. The CAG trinucleotide encodes glutamine and polyglutamine expansions cause cell death in selective areas of the brain. Huntington polyglutamine repeats have the tendency to form aggregates which are observable in later stages of the disease. The exact nature of the aggregates, whether toxic, protective, or insignificant, is unclear.
A stable PC12 cell line containing a gene fusion of Exon 1 of the Huntingtin gene linked to GFP under the control of the inducible ecdysone promoter were used as the cell-based model of Huntington Disease for high throughput screening. Exon 1 of the Huntingtin gene contained an expansion of 103 polyglutamines (Q103) which, when expressed, caused cell death and distinct, bright GFP aggregates. The amount of cell death and the size and intensity of GFP aggregates increased over time and induction level. The cell death were quantified with a measurement of ATP content in the cells. A maximal 40-50% of cell death was observed when the Huntington gene was induced in this cell line.
We optimized this assay in a homogeneous 1536 well format. A quantitative high throughput screen (qHTS) was conducted on the PC12 cells which were induced to express the toxic fusion construct. Small molecules which reduced aggregate formation were identified bu using a laser scanning cytometer calibrated to detect the aggregates in cell lysates.
PC12 cells stably containing a construct with an ecdysone inducible promoter expressing GFP fused to the exon 1 of HTTQ103 (Huntington protein which containing a 103 ployglutamine expansion) were used.
NCGC Assay Protocol Summary:
Sequence, Parameter, Description
1, Reagent, 5 uL 1500 cells/well 1536 TC treated White clear bottom plate
2, Compound, 23 nL Tebufenozide inducer (100 nM final) to all columns
3, Compound, 23 nL 40 uM to 0.5 nM Libraries
5, Reagent, 5 ul ATPLite cell death assay reagent
6, Detector, Aggregate quantitation by Acumen Explorer
Media consisted of phenol red free DMEM + 5% equine serum (Hyclone # SH30072.03 ), 5% supplemented Bovine Calf Serum (Hyclone # SH30074.03 ), 1x pen/strep, no G418
Acumen Explorer was used to quantitate GFP aggregates using the following criteria: […] laser excitation, 500-530 nm emission, the PMT was set at a voltage of 450 volts, and objects ranging in size of […] in size having a signal of 6 STDEV above background were collected.
Control columns: 1 = DMSO, 2= 2 uM teb dilns (1:1), 4 = 100 nM Teb inducer. Sample columns received 100 nM Teb.
On the % scale 0 is the no-effect control and ±100 the full control effect.

| SMILES | Potency | activity change, negative = inhibition |
| --- | --- | --- |
| CC(=O)NC(CC(=O)Nc1nccs1)c1ccccc1 (stereo not drawn) | – | 1.89% |
| O=C(Nc1ccccc1C(F)(F)F)N1CCCC1c1cccnc1 (stereo not drawn) | – | 3.58% |
| CCOc1cccc(C(=O)Nc2cccnc2)c1 | – | 9.21% [at 46.1 µM] |
| CCC(=O)/C=C1\Sc2ccccc2N1CC | – | -1.12% [at 46.1 µM] |
| COC(=O)c1sc(C(F)(F)F)c(-c2ccccc2)c1S(=O)(=O)N(C)C | – | 7.84% |
| O=c1[nH]c(N2CCN(Cc3ccc4c(c3)OCO4)CC2)nc2c1CCCC2 | – | 7.27% [at 46.1 µM] |
| N/C(=N/O)c1cccn1Cc1ccccc1[N+](=O)[O-] | – | 1.61% [at 46.1 µM] |
| C=CCNC(=S)NNC(=O)c1cc(Cl)ccc1OC | – | 2.51% |
| Cc1ccc(C(O)P(=O)(OC(C)C)c2ccc(N(C)C)cc2)cc1 (stereo not drawn) | – | 15.4% |
| CCN1/C(=C/C(=S)Nc2ccccc2)Sc2ccccc21 | – | 4.06% |
| COC(=O)c1sc2ncccc2c1OCc1ccc(Cl)cc1Cl | – | -3.42% [at 46.1 µM] |
| Brc1ccc(-c2nn[nH]n2)cc1 | – | 11.1% |
| Oc1ccccc1N1CCN(c2ncnc3sc(-c4ccccc4)cc23)CC1 | – | 5.69% |
| N#C/C(=C/c1ccc(-c2ccccc2[N+](=O)[O-])o1)C(=O)NCCN1CCCCC1 | – | -12.2% |
| CCCc1ccc(-c2c(C)sc(NC(=O)c3ccnn3C)c2C#N)cc1 | 7.08 µM (active) | – |
| Oc1c(Cl)cc(Cl)c(Cl)c1Cc1c(O)c(Cl)cc(Cl)c1Cl | 5.62 µM (active) | – |
| O=C(Cc1ccc(-c2ccccc2)cc1)NC(c1ccccc1)c1ccccc1 | – | -10.3% [at 46.1 µM] |
| CCN(CC)S(=O)(=O)c1ccc(N(C)CCc2ccc(OC)c(OC)c2)nc1 | – | -4.47% [at 46.1 µM] |
| O=C(N/N=C/c1ccccc1O)/C(=C/c1ccccc1)CCO | 7.94 µM (active) | – |
| C/C(=N\NC(=O)CNC(=O)C(c1ccccc1)c1ccccc1)c1ccc(C)cc1 | 12.6 µM (active) | – |
| CCOC(=O)C1CCN(c2ncnc3c2oc2ccc(Br)cc23)CC1 | – | 11.4% [at 46.1 µM] |
| CCOC(=O)N1CCN(C(=O)c2ccc(S(=O)(=O)c3ccc(C)cc3)c(NC(C)=O)c2)CC1 | – | 10.1% [at 46.1 µM] |
| CCOc1ccc(-n2c(O)c(/C=N/Nc3nnc(C)c(=O)[nH]3)c3ccccc3c2=O)cc1 | – | 5.42% [at 46.1 µM] |
| Cc1nnc(N/N=C/c2ccccn2)[nH]c1=O | – | -25.2% |
| CN(C)S(=O)(=O)c1ccc(NC(=O)COC(=O)Cn2[nH]c(=O)c3ccccc3c2=O)cc1 | – | 7.23% |
| CSc1nc(-c2ccccc2)nc(C(Cl)Cl)n1 | 11.2 µM (active) | – |
| COc1ccc(OC)c(C(=O)CSc2nnc(-c3cccs3)o2)c1 | – | -1.52% [at 46.1 µM] |

| SMILES | Potency | activity change, negative = inhibition |
| --- | --- | --- |
| O=C(CSc1nc2[nH]ncc2c(=O)n1-c1ccccc1)N1CCCc2ccccc21 | – | 1.39% [at 46.1 µM] |
| O=C(Nc1cnn(Cc2ccc(Cl)cc2)c1)C1CCCC1 | 0.794 µM (active) | – |
| CN(C)C(=O)c1coc2nc3ccccc3nc12 | – | 8.88% |
| O=C(CC(O)(C(F)(F)F)C(F)(F)F)Nc1ccc(Cl)c(Cl)c1 | 5.01 µM (active) | – |
| CN(C)c1cc[n+](Cc2ccccc2)cc1 | 7.08 µM (active) | – |
| COc1cccc(Nc2nnc(SCC(=O)N3CC(=O)Nc4ccccc43)s2)c1 | – | -23.2% |
| S=c1[nH]nc(-c2cc(-c3ccsc3)n[nH]2)n1-c1ccccc1 | – | -11.3% |
| O=C(/C=C/Nc1ccc(S(=O)(=O)Nc2cnc3ccccc3n2)cc1)c1cccnc1 | – | -17.6% |
| O=C(Nc1ccc2ccccc2c1)/C(=C/c1cccc(Br)c1)NC(=O)c1ccco1 | – | -8.13% [at 46.1 µM] |
| Cc1nc(CNS(=O)(=O)c2cc([N+](=O)[O-])ccc2C)cs1 | – | 0.787% |
| CCOC(=O)C1=C(c2ccc(OC)cc2)C(=O)c2ccccc2C1=O | 11.2 µM (active) | – |
| O=C(c1ccco1)N1CCN(CCOc2ccccc2)CC1 | – | 12.3% |
| O=C(NCCN1CCOCC1)c1ccc2c(c1)N(Cc1ccc(Cl)cc1)CCS2 | – | -10.9% |
| CC(NC(=S)Nc1ccccc1)C(c1cccs1)N1CCOCC1 (stereo not drawn) | – | -9.73% |
| CN(C)c1ccc(/C=C/C(=O)c2ccc(O)cc2)cc1[N+](=O)[O-] | – | -9.72% |
| O=C(CCCCCNC(=O)c1ccccc1)N/N=C/c1ccccc1 | – | 10.1% [at 46.1 µM] |
| COc1ccccc1Oc1ccc(S(=O)(=O)Nc2cccnc2)cc1 | 11.2 µM (active) | – |
| CC1Cc2ccccc2N1S(=O)(=O)c1ccc(Cl)nc1 (stereo not drawn) | – | 5.35% |
| Cn1c(=O)c(=O)n(C)c2cc(S(=O)(=O)NCCN3CCN(c4ccccc4F)CC3)ccc21 | – | -1.75% |
| C/C(=N/NC(=O)c1ccn(C)n1)c1ccncc1 | – | 8.06% |
| COc1cc2c(cc1OC)CC(=O)N(CCCN(C)C[C@H]1Cc3cc(OC)c(OC)cc31)CC2 | – | 17.7% [at 46.1 µM] |
| Nn1c(SCc2ccccc2)nnc1C1CCCCC1 | – | 8.02% |
| COc1ccc(S(=O)(=O)Nc2cccnc2)c(Cl)c1Cl | – | 1.71% |
| O=C(Nc1ccc(N2CCN(C(=O)c3ccccc3)CC2)c(Cl)c1)c1cccnc1 | 22.4 µM (active) | – |
| COc1cc(NC(=O)c2ccccc2NS(=O)(=O)c2ccc(Cl)s2)cc(OC)c1 | 3.98 µM (active) | – |
| CCc1ccc2nc(Nc3ncc(C(C)=O)c(C)n3)nc(C)c2c1 | – | -19.3% |

From PubChem BioAssay AID1688 (National Center for Advancing Translational Sciences (NCATS), 2009)
